Bioassay records as filed in PubChem BioAssay.
FMDV inh – antivirals against foot and mouth disease virus; FMDV antiviral cell-based qHTS; Potency, µM (series often up to 57.9 µM), inactives show top-dose activity change, negative = inhibition, most hits filed as inhibitors; 410,000 compounds, 1.2% hits; calls by dose curve; tested in HEK293T cells; also: read-out not given here; potency is read from the fitted curve at half-maximal effect; nearly all actives have a fitted effect of over 45% in size
Lassa entry inh – Lassa virus entry inhibition | AID 540256 | 300,000 compounds, 1.2% hits | Lassa virus pseudotype entry inhibition, cell reporter | Potency, µM (series often up to 37.9 µM), for the others: at the top dose activity change, negative = inhibition, usual class: inhibitors; calls by dose curve; tested in HEK293 cells; also: potency is read from the fitted curve at half-maximal effect; nearly all actives have a fitted effect of over 50% in size
Marburg entry inh – blocks Marburg virus binding to or entry into cells | Marburg virus pseudotyped entry inhibition, cell reporter | 300,000 compounds, 1.8% hits | Potency, µM (top dose mostly 37.8 µM), inactives show top-dose activity change, negative = inhibition, usual class: inhibitors | AID 540276; calls by dose curve; tested in HEK293 cells; also: potency is read from the fitted curve at half-maximal effect
HCV inhibitor – HCV inhibition; Huh7.5.1 HCVcc-Cre infection, luciferase reporter, 44 h; Potency, µM (top dose mostly 41.8 µM), inactives show top-dose activity change, negative = inhibition, usual class: inhibitors; 340,000 compounds, 3.4% hits; AID 651820; also: potency is read from the fitted curve at half-maximal effect
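Cells seeded at 1,000/well and cultured 4 h, then compounds added followed by HCVcc-Cre virus (~0.5 moi). After 44 h further culture, luciferase substrate was added, plates held 15 min at room temperature, and luminescence read for 15 sec.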
FBPA Giardia inh – inhibitors of Giardia lamblia fructose-1,6-bisphosphate aldolase; purified Giardia FBPA; Potency, µM (doses to about 59.6 µM), for the others: top-dose activity, negative = inhibition, hits mostly inhibitors; 290,000 compounds, 0.71% hits; AID 2451; also: potency is read from the fitted curve at half-maximal effect; nearly all actives have a fitted effect of over 55% in size
Target sequence (A8B2U2 whole entry, looked up): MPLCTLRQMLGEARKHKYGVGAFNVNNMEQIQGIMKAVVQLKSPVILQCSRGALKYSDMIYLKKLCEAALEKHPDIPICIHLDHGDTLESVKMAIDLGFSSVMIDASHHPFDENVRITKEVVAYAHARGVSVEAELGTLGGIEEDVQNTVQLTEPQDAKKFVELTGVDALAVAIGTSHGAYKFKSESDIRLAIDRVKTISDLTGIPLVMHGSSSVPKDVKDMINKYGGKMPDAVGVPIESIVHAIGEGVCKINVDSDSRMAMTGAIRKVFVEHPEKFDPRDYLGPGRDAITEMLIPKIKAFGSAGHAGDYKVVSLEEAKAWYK
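40 nM FBPA preincubated 10 min at RT with compound (up to 57.5 uM final), then substrate plus GAPDH/TPI/NAD/arsenate coupling and diaphorase/resazurin added. Fluorescence read after 20 min at RT, 525/598 nm.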
HCMV antiviral – human cytomegalovirus inhibition; activity change, negative = inhibition, % at 57.5 µM; AID 1259415; 410,000 compounds, 4.5% hits; HFF cells, HCMV-luciferase reporter, 72 h; active compounds read low; in the data active = activity change below about -60%; inconclusive = no clear call, values can overlap the other calls; inactive = above about -39%
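Human foreskin fibroblasts infected with luciferase-reporter HCMV at MOI 1 PFU/cell, compounds at two doses. Luciferase measured 72 h post infection; normalized to buffer-only basal and Salinomycin (10uM) controls.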
An asterisk follows results filed as active; ? = inconclusive; · = not tested or not shown; ! = repeats disagree; [ ] = remark or other dose. In the library only some 8.3% were active in any assay of this set; here they are far more common. Unless noted, calls follow the shape of the dose curve; as a rule, active = well fitted curve in the direction sought with a large enough effect; inconclusive = small, poorly fitted or top-dose-only effect, or another doubt; inactive = no such curve, though single readings can be large; an effect the other way counts as inactive or inconclusive. % is scaled to controls: 0 for no effect and ±100 for the full control effect.

SMILES	FMDV inh	Lassa entry inh	Marburg entry inh	HCV inhibitor	FBPA Giardia inh	HCMV antiviral
C=CCn1c(N)c(C(=O)NCC2CCCO2)sc1=S (centres undefined)	-16%	18%	-2%	1%	4%	-62*
O=C(O)CCSc1nnc(-c2ccc(Cl)cc2Cl)o1	-18%	?	?	·	·	-76*
CC1CC(C)CN(C(=S)SCc2nc(N)nc(Nc3ccccc3)n2)C1 (centres undefined)	0%	3%	?	?	-7%	-65*
CCCCCCC(=O)Nc1ccc(C(=O)N/N=C/c2cccnc2)cc1	-23%	-1%	-19%	-18%	3%	10
Cc1ccc(N(CC(=O)NC2CCCC2)C(=O)c2nsc(Cl)c2Cl)cc1	4%	4%[46.1 µM]	-12%[46.1 µM]	-12%	-8%	-75*
O=C(c1ccco1)N1CCN(C(=O)c2ccc(-c3ccccc3Cl)o2)CC1	3%	·	·	22µM*	·	0
Cc1noc(C)c1C(=O)Nc1cc(Cl)ccc1N1CCOCC1	-24%	·	·	10µM*	·	-9
COC(=O)[C@@H]1[C@@H](CO)[C@@H]2Cn3c(ccc(Br)c3=O)[C@@H]2N1C(=O)Cc1cccnc1	·	·	·	·	·	-5
CC(C)NC(=O)NC(=O)COc1ccc(Br)cc1Br	-24%	7.3µM*	6.5µM*	?	15%	49
CN(c1cccc(NC(=O)CN(c2cccc(Cl)c2)S(=O)(=O)c2ccc(Cl)cc2)c1)S(C)(=O)=O	0%	-19%	?	22µM*	-3%	-40
C=C(C(=O)C(C)(C)O)C(O)c1ccc([N+](=O)[O-])cc1 (centres undefined)	·	·	?	·	-4%	·
O=C1C2=C(Nc3ccccc3SC2c2ccco2)c2ccccc21 (centres undefined)	0%	?	?	?	?	29
CCN1CCCC1CNCc1cc2ccc(SC)cc2nc1-c1cc(OC)ccc1OC (centres undefined)	-2%	·	·	·	·	·
C/C=C(\C)C(=O)OC1[C@@H]2C=C3C4CC(=O)OC(c5ccoc5)[C@]4(C)CCC3[C@@](C)(C2=O)C(C(O)C(=O)OC)C1(C)C (some centres undefined)	13%	·	·	·	0%	·
Cc1nc(-c2ccccc2)nc(Cl)c1Cl	12%	-7%[46.1 µM]	?	25%	4%	-17
COC(=O)C1=C(C(=O)OC)[C@@H]2Nc3ccccc3[C@@]23C[C@@H](C(=O)OC)N(C(=O)Nc2ccc(C(F)(F)F)cc2)C3=N1	·	·	-15%[14.2 µM]	·	·	·
Cc1ccc(CNC(=O)CSc2c3c(nc4ccc(Cl)cc24)CCCC3)o1	?	7.3µM*	?	?	1%	26
COCCCn1c(C)cc(C(=O)CN2c3cccc4cccc(c34)S2(=O)=O)c1C	-1%	·	·	?	·	15
CCOC(=O)Cn1nnnc1C(CC)N(Cc1cccs1)Cc1cc2cc(C)ccc2[nH]c1=O (centres undefined)	-19%	?	16µM*	-7%	4%	-5
N#C/C(=N\Nc1cccc(C(F)(F)F)c1)C(=O)c1ccsc1	12%	·	·	?	-9%	-97*
Cc1nnc(NC(=O)CSc2ncnc3scc(-c4ccccc4)c23)s1	-16%	-2%	-4%	6%	24%	-16
CCOc1ccc(S(=O)(=O)N2CCCC(C(=O)N3CCN(c4ccccc4)CC3)C2)cc1 (centres undefined)	28µM*	?	?	?	·	-39
CC(O)(c1cccnc1)c1nc(/C=C/c2ccccc2)cs1 (centres undefined)	?	·	·	·	·	-83*
CCC(C)CN1C(=O)NC(c2ccccc2)C(C(=O)OC)=C1C (centres undefined)	·	?	-20%[14.2 µM]	·	·	·
COc1ccc(C(=O)COC(=O)c2ccc(N(C)C)cc2)cc1	25%	-1%[46.1 µM]	0%[46.1 µM]	-7%	4%	-10
O=S(=O)(Nc1nccs1)c1cnc(Cl)c(Br)c1	50%	-2%	-2%	9%	2%	-101*
